An excerpt weighted towards active compounds, which were near 12% of everything screened.
BAZ2B block: qHTS Assay for Inhibitors of BAZ2B | Bromodomain adjacent to zinc finger domain protein 2B (Homo sapiens), Q9UIF8 | AlphaScreen BAZ2B-H3K14Ac peptide displacement | Potency, µM (series often up to 114 µM), for inactives: at the top dose activity change, negative = inhibition, actives largely listed as inhibitors | 360,000 compounds, 4.4% hits; further: on the % scale 0 is the no-effect control and ±100 the full control effect; nearly all actives have a fitted effect of over 60% in size
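In this displacement format the biotinylated H3(5-23) peptide acetylated at Lys14 serves as ligand at 50 nM, with BAZ2B at 50 nM in PBS pH 7.4 containing 0.01% Tween-20. Donor and acceptor beads are 10 ug/mL final.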
JMJD2A Tudor inh: qHTS Assay for Inhibitors of JMJD2A-Tudor Domain | AID 504339, 2011 | AlphaScreen JMJD2A-Tudor / H3K4me3 peptide binding | Lysine-specific demethylase 4A (Homo sapiens), O75164 | 390,000 compounds, 4.4% hits | Potency, µM (titrated, usually from 114 µM), for the others: at the top dose activity change, negative = inhibition, hits mostly inhibitors; further: on the % scale 0 is the no-effect control and ±100 the full control effect; nearly all actives have a fitted effect of over 50% in size
Target sequence (O75164 whole entry, looked up, the tested form may be a part): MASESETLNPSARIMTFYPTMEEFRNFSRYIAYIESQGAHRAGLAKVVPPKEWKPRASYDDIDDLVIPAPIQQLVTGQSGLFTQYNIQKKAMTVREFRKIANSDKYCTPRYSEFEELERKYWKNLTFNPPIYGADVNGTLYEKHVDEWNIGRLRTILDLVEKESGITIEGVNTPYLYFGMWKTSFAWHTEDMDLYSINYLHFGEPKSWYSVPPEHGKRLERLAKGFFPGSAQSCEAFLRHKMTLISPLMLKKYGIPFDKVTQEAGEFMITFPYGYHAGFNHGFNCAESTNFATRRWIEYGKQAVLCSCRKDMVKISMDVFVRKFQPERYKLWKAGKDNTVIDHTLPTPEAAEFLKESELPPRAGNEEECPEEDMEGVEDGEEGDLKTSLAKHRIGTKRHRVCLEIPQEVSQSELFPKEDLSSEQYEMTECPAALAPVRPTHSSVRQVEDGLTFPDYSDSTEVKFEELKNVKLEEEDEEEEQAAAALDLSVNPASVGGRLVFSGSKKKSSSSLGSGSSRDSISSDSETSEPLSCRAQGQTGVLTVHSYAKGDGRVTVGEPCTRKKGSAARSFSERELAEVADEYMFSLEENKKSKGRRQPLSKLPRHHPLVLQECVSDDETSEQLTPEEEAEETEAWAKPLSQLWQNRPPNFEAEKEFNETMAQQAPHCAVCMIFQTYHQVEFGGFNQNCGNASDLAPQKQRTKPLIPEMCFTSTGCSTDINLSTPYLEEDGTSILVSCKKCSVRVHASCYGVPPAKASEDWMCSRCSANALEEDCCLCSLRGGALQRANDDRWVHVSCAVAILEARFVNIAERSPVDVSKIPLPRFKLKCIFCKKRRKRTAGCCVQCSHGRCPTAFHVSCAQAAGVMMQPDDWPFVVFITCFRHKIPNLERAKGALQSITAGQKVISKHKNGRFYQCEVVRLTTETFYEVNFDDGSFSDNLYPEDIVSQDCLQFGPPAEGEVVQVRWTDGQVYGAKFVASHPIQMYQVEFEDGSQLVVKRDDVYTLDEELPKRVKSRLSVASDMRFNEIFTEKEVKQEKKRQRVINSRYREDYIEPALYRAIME
Sfp PPTase inh: qHTS Assay for Inhibitors of Bacillus subtilis Sfp phosphopantetheinyl transferase (PPTase) | 310,000 compounds, 3.5% hits | Biochemical Sfp PPTase activity, qHTS | AID 1490, 2009 | Potency, µM, without a hit: largest response in the series, negative = inhibition, hits mostly inhibitors;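 further: the enzyme is Sfp with the accession as filed and its product quenches rhodamine fluorescence; 0% = enzyme reaction without inhibitor and -100% = no enzyme wells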
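After 15 min at room temperature with compound, 15 nM Sfp received 5 uM rhodamine-CoA plus 12.5 uM BHQ-2-ybbR (50 mM Hepes pH 7.6, 10 mM MgCl2). Rate came from the fluorescence difference over 30 min, ex 525/em 598 nm.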
L3MBTL1 inh: qHTS Assay for the Inhibitors of L3MBTL1; Potency, µM (series often up to 57.1 µM), without a hit: at the highest dose activity, negative = inhibition, most hits filed as inhibitors; Lethal(3)malignant brain tumor-like protein 1 (Homo sapiens), Q9Y468; 230,000 compounds, 0.66% hits; AlphaScreen L3MBTL1–H3K9me1 peptide binding; AID 485360, 2010; further: on the % scale 0 is the no-effect control and ±100 the full control effect; nearly all actives have a fitted effect of over 60% in size
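AlphaScreen proximity signal between nickel-chelate acceptor and streptavidin donor beads (final 10 ug/mL) reports binding of 50 nM L3MBTL1 to 75 nM biotin-H3 K9me1 peptide; complex incubated with compounds 30 min at room temperature; cefsulodin titration as control.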
HP1b chromo inh: HTS for Inhibitors of HP1-beta Chromodomain Interactions with Methylated Histone Tails; AlphaScreen HP1-beta / biotin-H3K9me3 peptide binding; Potency, µM (top dose mostly 114 µM), for the others: at the highest dose activity change, negative = inhibition, usual class: inhibitors; 390,000 compounds, 0.56% hits; further: nearly all actives have a fitted effect of over 70% in size
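Compound inhibition of the preformed complex between 50 nM HP1-beta and 50 nM biotinylated H3K9me3 peptide was read by AlphaScreen. Buffer was PBS pH 7.4 with 0.01% Tween-20. Incubations ran 30 min at room temperature, with 10 ug/mL donor/acceptor beads.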
G9a inh: qHTS Assay for Inhibitors of Histone Lysine Methyltransferase G9a | AID 504332, 2011 | G9a H3K9 monomethylation, AlphaScreen, 2 h | Histone-lysine N-methyltransferase EHMT2 (Homo sapiens), Q96KQ7 | 350,000 compounds, 8.8% hits | Potency, µM (top dose mostly 102 µM), for the others: at the highest dose activity, negative = inhibition, hits mostly inhibitors; further: on the % scale 0 is the no-effect control and ±100 the full control effect; nearly all actives have a fitted effect of over 75% in size
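G9a (20 nM) preincubated 15 min RT with compounds, then 500 nM biotinylated H3K9 peptide and 20 uM SAM added; 2 h RT reaction. Monomethyl-H3K9 product detected by AlphaScreen with anti-H3K9me1 antibody, streptavidin donor and anti-rabbit IgG acceptor beads.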
Active calls of the source: *; u = inconclusive; x = no result shown; [ ] = another dose, or the depositor's remark. The call rests on the fitted dose curve; in most records, active means well fitted curve in the direction sought with a large enough effect; inconclusive means small, poorly fitted or top-dose-only effect, or another doubt; inactive means no such curve, though single readings can be large; an effect the other way counts as inactive or inconclusive. Potency means the concentration at half of the fitted maximal effect.

SMILES | BAZ2B block | JMJD2A Tudor inh | Sfp PPTase inh | L3MBTL1 inh | HP1b chromo inh | G9a inh
COc1ccc(/C(O)=C2/C(=O)C(=O)N(c3ncccn3)C2c2ccc(F)cc2)cc1 (stereo not given) | -14% | -14% | 13% | -2% | 38% | -47%
CC1CCN(C(=O)c2[nH]cnc2C(=O)NCC(=O)OC(C)(C)C)CC1 | -27% | -13% | 1% | -1% | 14% | 5%
COc1ccc(CCN2CC(C(=O)NC3CCCCC3)CC2=O)cc1OC (stereo not given) | 50µM* | 2% | -3% | x | 41% | 11%[59 µM]
c1ccc(C2=Nn3c(nnc3-c3n[nH]c4c3CCC4)SC2)cc1 | -27% | u | -9% | 3% | 56% | u
COc1cc(C(=O)N(CCc2ccccc2)C2=CC3CCC(C2)N3C)cc(OC)c1OC (stereo not given) | 12% | 25%[11.4 µM] | 13% | 9% | -2% | u
CC(C(=O)N1CCc2ccccc21)N1CCc2ccccc2C1 (stereo not given) | 4% | -10% | -2% | -8% | 30% | 17%[59 µM]
COc1ccc(N2CCN(S(=O)(=O)c3ccc(OC)cc3)CC2)cc1 | u | u | 4% | -3% | u | 25µM*
CN(CC(=O)Nc1ccc(F)cc1)CC(=O)N1CCc2ccccc21 | 3% | -9% | x | 4% | 30% | 56µM*
COc1ccc(-c2onc(C)c2C)cc1S(=O)(=O)N1CCc2ccccc21 | 1% | -7% | x | x | 45% | -27%[59 µM]
COC(=O)[C@@]1(Cc2ccccc2)[C@H]2c3cc(C(=O)N(C)C)n(CCO)c3C[C@H]2CN1C(=O)c1ccccc1 | x | x | 28% | x | x | x
O=C(O)CC/C(=N/NC(=O)c1cn(-c2ccccc2)nc1-c1ccccc1)C(=O)O | u | u | -17% | 1% | 14% | 35µM*
O=C1c2ccccc2-c2onc3c(NCCO)cc(NC4CCCCC4)c1c23 | 3.5µM* | 7.9µM* | x | x | u | 2.2µM*
O=C1OC(c2ccccc2)=N/C1=C\C=C\c1ccccc1[N+](=O)[O-] | -3% | -26% | -1% | 4% | -20% | u
CC1=C(C(=O)Nc2ccc(F)cc2)C(c2ccc(C)o2)C2=C(CC(C)(C)CC2=O)N1 (stereo not given) | 4% | -6% | -8% | 1% | 26% | 50µM*
COc1ccc(NC(=S)NC(NC(=O)CCl)C(Cl)(Cl)Cl)c([N+](=O)[O-])c1 (stereo not given) | u | u | 25µM* | -22% | u | 25µM*
COc1cc(NC(=O)CSc2nc3nc(C)c(Cc4ccc(C)cc4)c(C)n3n2)cc(OC)c1 | 17% | -23% | x | x | 59% | 6%[59 µM]
CCCOc1ccc(N2C(=O)CC(SCC(N)C(=O)OCC)C2=O)cc1 (stereo not given) | -3% | -9% | -16% | 7% | 41% | 71µM*
NC(=O)c1cc(N2C(=O)C=CC2=O)ccc1Cl | u | 25µM* | 8.9µM* | 4% | u | 1.3µM*
CC1=NN(c2ccc(N)cc2)C(=O)C1 | u | -15%[11.4 µM] | -19% | x | 7% | 8.9µM*
CN(c1ccccc1)c1ccc(/C=C/[N+](=O)[O-])cc1 | -16% | u | 18µM* | 6% | 10%[57 µM] | u
CCCCn1c(N)c(N(CCOC)C(=O)c2cc(-c3ccc(OC)c(OC)c3)nc3ccccc23)c(=O)[nH]c1=O | -36% | -14% | x | 2% | 20% | 11µM*
CCCOc1c(Br)cc(C(=O)OCc2cc(=O)n3ccsc3n2)cc1OC | x | -6% | x | x | 36% | x
CCOc1ccccc1NC(=O)Cn1cc(C(=O)c2ccc(Cl)cc2)c(=O)c2ccc(C)nc21 | 5%[57.1 µM] | -25% | x | x | -7% | -24%[59 µM]
c1ccc2[nH]c(SN3CCOCC3)nc2c1 | 20µM* | x | u | -1% | x | u
C#CCOCCOCCOCCNc1nc(N2CCN(C(=O)[C@H](Cc3cc4ccccc4[nH]3)n3cc([C@@H](N)Cc4ccc(O)cc4)nn3)CC2)nc(N2CCN(C(=O)[C@H](Cc3cc4ccccc4[nH]3)n3cc([C@@H](N)CC(C)C)nn3)CC2)n1 | u | 50µM* | 56µM* | x | -24% | u
SMILES | BAZ2B block | JMJD2A Tudor inh | Sfp PPTase inh | L3MBTL1 inh | HP1b chromo inh | G9a inh
CCc1ccccc1NC(=O)CNC(=O)c1cc(C2CC2)nn1-c1ccccc1 | 21% | -22% | x | 37% | 36% | 12%[2.33 µM]
O=C(CCCN1C(=O)/C(=C/c2ccccc2)SC1=S)NCCCn1ccnc1 | 45µM* | u | 10% | x | -9% | -23%
O=[N+]([O-])c1cccc(-c2ncc3ccccn23)c1 | u | -30% | 7% | -3% | -15% | -42%
CC(=O)C1=C(O)C(=O)N(CCc2c[nH]c3ccccc23)C1c1ccc(O)cc1 (stereo not given) | -31% | 89µM* | 15% | -3% | 8% | -23%[59 µM]
CN1CCN(CC#CCC(O)(c2ccccc2)C2CCCC2)CC1 (stereo not given) | u | -25% | 3% | -4% | 7% | 8.9µM*
CC(C)(C)Cc1nnc(NC(=O)Cc2ccc([N+](=O)[O-])cc2)s1 | 3% | u | 40µM* | 10% | u | 10µM*
CCCOc1ccccc1-n1sc2c(c1=S)-c1cc(OC)cc3c1N(C(=O)C3=O)C2(C)C | 2µM* | 2.5µM* | -2% | x | -81% | u
O=C(Cc1ccccc1)Nc1nc(-c2cccc([N+](=O)[O-])c2)cs1 | 10% | 0% | 20% | -2% | 43% | 12%[59 µM]
Cc1cccc2sc(NNC(=O)c3ccc(S(=O)(=O)N4CCCC(C)C4)cc3)nc12 (stereo not given) | 11% | 11µM* | u | u | -24% | 25µM*
Cc1ccccc1CNC(=O)Cc1ccc(NC(=O)N2CCCCc3ccccc32)cc1 | -13% | -23% | x | x | u | 9%[59 µM]
C/C(=N\NC(=O)c1cccnc1)c1ccc(OC2OCCOC2Oc2ccc(/C(C)=N/NC(=O)c3cccnc3)cc2)cc1 (stereo not given) | -18% | 14µM* | -8% | -3% | u | 27%
CC1(C)C=Cc2c(c3c(c4c(=O)c(-c5ccc(O)cc5)coc24)OC(C)(C)CC3)O1 | -27% | u | -22% | -10% | -9% | u
Cc1ccc(CCNC(=O)c2sc3ncccc3c2-n2cccc2)cc1 | -13% | u | x | x | 11%[57 µM] | -3%[59 µM]
Cc1ccc(NC(=O)CSc2nnc(N)s2)c(C)c1 | -11% | 0% | x | x | 13% | -26%[59 µM]
COc1cc(SC)ccc1C(=O)N(CC(=O)Nc1ccccc1Br)Cc1ccco1 | -35% | -27% | x | 0% | 3% | 40µM*
O=[N+]([O-])c1ccccc1Sc1nccn1Cc1ccccc1 | u | u | 11% | -5% | 0% | 50µM*
Cc1cccc(-n2[nH]c3c4c(ccc3c2=O)C(=O)c2ccccc2C4=O)c1 | u | -28% | 10% | -9% | -21% | 14µM*

High-throughput results as filed in PubChem BioAssay.
